# Source: PubChem BioAssay (NCATS)
# Records with an inconclusive call do not appear. Activity calls are given as the source filed them. The call rests on the fitted dose curve; in most records, active means well fitted curve in the direction sought with a large enough effect; inconclusive means small, poorly fitted or top-dose-only effect, or another doubt; inactive means no such curve, though single readings can be large; an effect the other way counts as inactive or inconclusive.
# Assay: qHTS of pediatric cancer cell lines to identify multiple opportunities for drug repurposing: Primary screen for DAOY cells (AID 1347090); further: nearly all actives have a fitted effect of over 55% in size;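 on activity change, negative = cytotoxic: plate controls were DMSO for no effect and bortezomib for full effect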
# Settings: DAOY medulloblastoma viability, CellTiter-Glo luminescence, 48 h; series mostly up to 46 µM; activity change, negative = cytotoxic: at the top concentration
# How it was run: (§1)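 Cell viability, CellTiter-Glo luminescence; 500-1,000 cells/well, 8- or 11-point titration, 48 h compound exposure at 37 degrees C, 5% CO2. Controls: DMSO neutral, bortezomib 2.3 µM final as positive.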
# Potency means the concentration at half of the fitted maximal effect.
Compound,"activity change, negative = cytotoxic",Potency
N[C@H]1CN(c2c(F)cc3c(=O)c(C(=O)O)cn(C4C[C@@H]4F)c3c2Cl)CC12CC2 (stereo not given in full),-7.81% (inactive),–
C=CC(=O)Nc1cccc(Nc2nc(NC3CCC(N(C)C)CC3)nc3c2ncn3C(C)C)c1 (stereo not given),–,3 nM (active)
O=C(NNC(=O)c1ccc(CNS(=O)(=O)c2ccc(F)c(Cl)c2)cc1)c1ccccc1,-12.9% (inactive),–
C[C@@H](NCc1cc2ccccc2[nH]1)c1cccc2ccccc12,-15.5% (inactive),–
Oc1cc2c(cc1O)C1c3ccc(O)c(O)c3OCC1(O)C2 (stereo not given),0.0293% (inactive),–
C=C(C)[C@@H]1CC[C@]2(C(=O)O)CC[C@]3(C)[C@H](CC[C@@H]4[C@@]5(C)CC[C@H](O)C(C)(C)[C@@H]5CC[C@]43C)[C@@H]12,-13% (inactive),–
COc1ccc(C(C)=O)c(O)c1,–,1870 nM (active)
CC(C)C[C@H](NC(=O)CNC(=O)c1cc(Cl)ccc1Cl)B1OC(=O)CC(CC(=O)O)(C(=O)O)O1 (stereo not given in full),–,148 nM (active)
Nc1cccc2c1C(=O)N(C1CCC(=O)NC1=O)C2=O (stereo not given),-7.45% (inactive),–
CC(C)(O)CC[C@@H](O)[C@](C)(O)[C@H]1CC[C@@]2(O)C3=CC(=O)[C@@H]4C[C@@H](O)[C@@H](O)C[C@]4(C)[C@@H]3CC[C@]12C,-19.2% (inactive),–
OCC(O)C(O)C(O)CO (stereo not given),-5.2% (inactive),–
O=C(O)C(=O)Nc1cccc(C2=NN=N[N]2)c1,-0.164% (inactive),–
C=C1CCC2[C@](C)(CO)C(O)CC[C@]2(C)C1CC=C1C(=O)OCC1O (stereo not given in full),-6.11% [at 92.7 µM] (inactive),–
CCC[C@H]1C[C@H](C(=O)N[C@@H]([C@@H]2O[C@@H](SC)[C@@H](O)[C@@H](O)[C@@H]2O)[C@H](C)Cl)N(C)C1,9.13% (inactive),–
C[C@H]1O[C@H](O[C@H]2[C@H](O)[C@@H](O)[C@@H](O[C@H]3[C@H](O)[C@@H](O)C(O)O[C@H]3CO)O[C@H]2CO)[C@H](O)[C@@H](O)[C@H]1N[C@H]1C=C(CO)[C@@H](O)[C@H](O)[C@@H]1O (stereo not given in full),8.39% (inactive),–
C=C[C@@H]1CN2CCC1C[C@H]2[C@H](O)c1ccnc2ccc(OC)cc12 (stereo not given in full),1.81% (inactive),–
CN(N=O)C(=O)N[C@H]1C(O)OC(CO)[C@@H](O)[C@H]1O (stereo not given in full),-2.91% (inactive),–
CC(=O)[C@]1(O)Cc2c(O)c3c(c(O)c2[C@@H](O[C@H]2C[C@H](N)[C@@H](O)[C@H](C)O2)C1)C(=O)c1ccccc1C3=O,–,935 nM (active)
O=S(=O)(O)CCSSCCS(=O)(=O)O,6.24% (inactive),–
COC[C@H](NC(=O)c1cnc(C)s1)C(=O)N[C@@H](COC)C(=O)N[C@@H](Cc1ccccc1)C(=O)[C@@]1(C)CO1,–,296 nM (active)
O=C1NC(=O)C(=Cc2ccc3nccc(-c4ccncc4)c3c2)S1,–,235 nM (active)
O=C1NC(O)CCN1[C@@H]1O[C@H](CO)[C@H](O)[C@H]1O (stereo not given in full),0.148% (inactive),–
C[C@@]12C(=O)OC(=O)[C@@]1(C)C1CCC2O1,–,2960 nM (active)
CC[C@]12C=CCN3CC[C@@]4(c5cc([C@@]6(C(=O)OC)C[C@H]7C[C@@H](C(C)(F)F)CN(Cc8c6[nH]c6ccccc86)C7)c(OC)cc5N(C)[C@H]4[C@@](O)(C(=O)OC)[C@H]1OC(C)=O)[C@@H]32,–,29.6 nM (active)
COC(=O)[C@@H]1[C@H]2C[C@@H]3c4[nH]c5ccccc5c4CCN3C[C@@H]2CC[C@@H]1O,-14% (inactive),–
C[C@H](NCc1ccc2c(c1)nc(NC(=O)c1ccc(-c3cn[nH]c3)s1)n2CCc1ccccc1)C(C)(C)C,–,2960 nM (active)

# Assay: qHTS of pediatric cancer cell lines to identify multiple opportunities for drug repurposing: Primary screen for SJ-GBM2 cells (AID 1347091);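 on activity change, negative = cytotoxic: plate controls were DMSO neutral control for no effect and bortezomib for full effect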
# Settings: SJ-GBM2 viability, CellTiter-Glo luminescence, 48 h; series mostly up to 46 µM; activity change, negative = cytotoxic: at the top concentration
# How it was run: as §1
Compound,"activity change, negative = cytotoxic",Potency
N[C@H]1CN(c2c(F)cc3c(=O)c(C(=O)O)cn(C4C[C@@H]4F)c3c2Cl)CC12CC2 (stereo not given in full),88.6% (inactive),–
CC(C)Oc1ccc(C(=O)N[C@H](CNC(=O)CN(C)C)Cc2ccc(-c3cn4cccc([C@H](C)O)c4n3)cc2)cc1Cl,–,148 nM (active)
C=CC(=O)Nc1cccc(Nc2nc(NC3CCC(N(C)C)CC3)nc3c2ncn3C(C)C)c1 (stereo not given),–,235 nM (active)
CCc1nc(-c2cccc(C)c2)c(-c2ccnc(NC(=O)c3ccccc3)c2)s1,–,18700 nM (active)
CC[C@@]1([C@@H]2O[C@@H]([C@H]3O[C@@](O)(CO)[C@H](C)C[C@H]3C)C[C@H]2C)CC[C@H]([C@]2(C)CC[C@]3(C[C@H](O)[C@@H](C)[C@@H]([C@@H](C)[C@@H](OC)[C@H](C)C(=O)O)O3)O2)O1,–,288 nM (active)
CCOc1cc2c(c(F)c1OCC)C(=N)N(CC(=O)c1cc(N3CCOCC3)c(OC)c(C(C)(C)C)c1)C2,–,23500 nM (active)
CC(C)(N)c1ccc(-c2nc3ccccc3nc2-c2ccccc2)cc1,–,23500 nM (active)
CC(C)(C)[C@H](NC(=O)c1ccc(N)c(Cl)c1)C(=O)N1CCC[C@@H]1C(=O)N[C@H](C#N)CC(=O)O,0.43% [at 4.84 µM] (inactive),–
O=C(NNC(=O)c1ccc(CNS(=O)(=O)c2ccc(F)c(Cl)c2)cc1)c1ccccc1,10.4% (inactive),–
C[C@@H](NCc1cc2ccccc2[nH]1)c1cccc2ccccc12,-24.8% (inactive),–
COc1cc(OC)c(C=CS(=O)(=O)Cc2ccc(OC)c(NCC(=O)O)c2)c(OC)c1,–,166 nM (active)
O=c1c(O)c(-c2ccc(O)c(O)c2)oc2cc(O)ccc12,–,18700 nM (active)
Oc1cc2c(cc1O)C1c3ccc(O)c(O)c3OCC1(O)C2 (stereo not given),11.8% (inactive),–
C=C(C)[C@@H]1CC[C@]2(C(=O)O)CC[C@]3(C)[C@H](CC[C@@H]4[C@@]5(C)CC[C@H](O)C(C)(C)[C@@H]5CC[C@]43C)[C@@H]12,–,18700 nM (active)
COc1ccc(C(C)=O)c(O)c1,22% (inactive),–
CC(C)C[C@H](NC(=O)CNC(=O)c1cc(Cl)ccc1Cl)B1OC(=O)CC(CC(=O)O)(C(=O)O)O1 (stereo not given in full),–,148 nM (active)
CC(=O)O[C@H]1C[C@@H]2CC[C@H]3[C@H]4C[C@H]([N+]5(C)CCCCC5)[C@@H](OC(C)=O)[C@@]4(C)CC[C@@H]3[C@@]2(C)C[C@H]1N1CCCCC1,22.1% (inactive),–
Nc1cccc2c1C(=O)N(C1CCC(=O)NC1=O)C2=O (stereo not given),14.4% (inactive),–
COc1cccc2c1C(=O)c1c(O)c3c(c(O)c1C2=O)C[C@@](O)(C(=O)CO)C[C@@H]3O[C@H]1C[C@H](N)[C@H](OC2CCCCO2)[C@H](C)O1 (stereo not given in full),–,1180 nM (active)
CC(C)(O)CC[C@@H](O)[C@](C)(O)[C@H]1CC[C@@]2(O)C3=CC(=O)[C@@H]4C[C@@H](O)[C@@H](O)C[C@]4(C)[C@@H]3CC[C@]12C,-2.14% (inactive),–

Compound,"activity change, negative = cytotoxic",Potency
OCC(O)C(O)C(O)CO (stereo not given),-8.97% (inactive),–
O=C(O)C(=O)Nc1cccc(C2=NN=N[N]2)c1,5.77% (inactive),–
C=C1CCC2[C@](C)(CO)C(O)CC[C@]2(C)C1CC=C1C(=O)OCC1O (stereo not given in full),0.773% [at 92.7 µM] (inactive),–
C[C@H](NC(=O)Cc1cc(F)cc(F)c1)C(=O)N[C@H](C(=O)OC(C)(C)C)c1ccccc1,-24.1% (inactive),–
CNC(=O)c1cccc(-c2ccc3c(N4CCOC[C@H]4C)nc(N4CCOC[C@H]4C)nc3n2)c1,–,105 nM (active)
CCC[C@H]1C[C@H](C(=O)N[C@@H]([C@@H]2O[C@@H](SC)[C@@H](O)[C@@H](O)[C@@H]2O)[C@H](C)Cl)N(C)C1,75.2% (inactive),–
C[C@H]1O[C@H](O[C@H]2[C@H](O)[C@@H](O)[C@@H](O[C@H]3[C@H](O)[C@@H](O)C(O)O[C@H]3CO)O[C@H]2CO)[C@H](O)[C@@H](O)[C@H]1N[C@H]1C=C(CO)[C@@H](O)[C@H](O)[C@@H]1O (stereo not given in full),–,4690 nM (active)
C=C[C@@H]1CN2CCC1C[C@H]2[C@H](O)c1ccnc2ccc(OC)cc12 (stereo not given in full),16.6% (inactive),–
CN(N=O)C(=O)N[C@H]1C(O)OC(CO)[C@@H](O)[C@H]1O (stereo not given in full),-4.23% (inactive),–
CC(=O)[C@]1(O)Cc2c(O)c3c(c(O)c2[C@@H](O[C@H]2C[C@H](N)[C@@H](O)[C@H](C)O2)C1)C(=O)c1ccccc1C3=O,–,83.3 nM (active)
O=S(=O)(O)CCSSCCS(=O)(=O)O,15.5% (inactive),–
COC[C@H](NC(=O)c1cnc(C)s1)C(=O)N[C@@H](COC)C(=O)N[C@@H](Cc1ccccc1)C(=O)[C@@]1(C)CO1,–,66.2 nM (active)
O=C1NC(=O)C(=Cc2ccc3nccc(-c4ccncc4)c3c2)S1,–,93.5 nM (active)
O=C1NC(O)CCN1[C@@H]1O[C@H](CO)[C@H](O)[C@H]1O (stereo not given in full),8.09% (inactive),–
C[C@@]12C(=O)OC(=O)[C@@]1(C)C1CCC2O1,–,2090 nM (active)
CC[C@]12C=CCN3CC[C@@]4(c5cc([C@@]6(C(=O)OC)C[C@H]7C[C@@H](C(C)(F)F)CN(Cc8c6[nH]c6ccccc86)C7)c(OC)cc5N(C)[C@H]4[C@@](O)(C(=O)OC)[C@H]1OC(C)=O)[C@@H]32,–,1 nM (active)
COC(=O)[C@@H]1[C@H]2C[C@@H]3c4[nH]c5ccccc5c4CCN3C[C@@H]2CC[C@@H]1O,8.45% (inactive),–
C[C@H](NCc1ccc2c(c1)nc(NC(=O)c1ccc(-c3cn[nH]c3)s1)n2CCc1ccccc1)C(C)(C)C,–,1050 nM (active)
C[C@@H](Oc1ccc2[nH]nc(C=Cc3cnn(CCO)c3)c2c1)c1c(Cl)cncc1Cl,–,418 nM (active)
